# The campaign covered roughly 2,700 compounds. About 160 (5.9%) showed an effect of 50% or more. What follows is part of a selection rich in strong results, with near analogues and random picks from the rest.
# Target: Nonstructural protein 3 (Zika virus) (UniProt A0A024AXB9)
# [1] = PRVABC59, Concentration 50.0 uM, Number of replicates 1.0
# [2] = PRVABC59, Concentration 15.0 uM, Number of replicates 1.0
# Sequence of Nonstructural protein 3 (Zika virus) (A0A024AXB9 as listed by the source): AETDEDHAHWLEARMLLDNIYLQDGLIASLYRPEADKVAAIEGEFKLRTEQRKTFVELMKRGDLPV
compound,measurement,setting,value
O=Cc1ccc(N2CCC(C(=O)Nc3cc(Cl)ccc3Br)CC2)cc1,inhibition,[1],19.5%
Cc1cc(-c2nn(C)cc2NC(=O)c2ccccc2C(F)(F)F)[nH]n1,inhibition,"PRVABC59, Concentration 49.5 uM, Number of replicates 2.0, Standard deviation 1.8946804704330402 %",-3.15%
same,inhibition,"PRVABC59, Concentration 99.01 uM, Number of replicates 2.0, Standard deviation 0.666066751064398 %",-1.39%
same,inhibition,"PRVABC59, Concentration 198.0 uM, Number of replicates 2.0, Standard deviation 1.3743584908968294 %",2.3%
O=C(Nc1cnc(Br)c(Cl)n1)c1cc(Cl)ccc1NS(=O)(=O)c1ccc(Oc2ccccc2Cl)cc1,inhibition,[2],20.6%
O=Cc1ccc(N2CCC(C(=O)NCCc3ccc(C(F)(F)F)cc3)CC2)cc1,inhibition,[1],25.7%
CCOC(=O)c1cc(Cn2cc(C3CCNCC3)c(C)n2)on1,inhibition,"PRVABC59, Concentration 49.5 uM, Number of replicates 2.0, Standard deviation 3.597880558823145 %",-0.431%
same,inhibition,"PRVABC59, Concentration 99.01 uM, Number of replicates 2.0, Standard deviation 3.9852172616025077 %",-1.41%
same,inhibition,"PRVABC59, Concentration 198.0 uM, Number of replicates 2.0, Standard deviation 1.6156285466659275 %",-2.54%
CC1(C)[C@H]2CC[C@]1(C)[C@H](NC(=O)C1CCN(c3ccc(C=O)cc3)CC1)C2,inhibition,[1],-4.03%
O=Cc1ccc(N2CCC(C(=O)Nc3cccc(Cl)c3Br)CC2)cc1,inhibition,[1],21%
c1cnc(N2CCOCC2)c(CN2CC[C@H](c3c[nH]c4ccccc34)C2)c1,inhibition,"PRVABC59, Concentration 49.5 uM, Number of replicates 2.0, Standard deviation 0.5816150455075427 %",4.93%
same,inhibition,"PRVABC59, Concentration 99.01 uM, Number of replicates 2.0, Standard deviation 1.6761828626765602 %",10.2%
same,inhibition,"PRVABC59, Concentration 198.0 uM, Number of replicates 2.0, Standard deviation 1.4600963075359947 %",18.9%
Nc1ccc(Cl)c2cccnc12,inhibition,"PRVABC59, Concentration 99.9 uM, Number of replicates 2.0, Standard deviation 7.433905478836123 %",-9.18%
Nc1cccc2c(Cl)ccnc12,inhibition,"PRVABC59, Concentration 49.95 uM, Number of replicates 2.0, Standard deviation 13.26082141913299 %",25%
same,inhibition,"PRVABC59, Concentration 99.9 uM, Number of replicates 2.0, Standard deviation 5.807935528538471 %",61.3%
Nc1ccc(Cl)c2ncccc12,inhibition,"PRVABC59, Concentration 49.95 uM, Number of replicates 2.0, Standard deviation 10.856665376334321 %",2.86%
same,inhibition,"PRVABC59, Concentration 99.9 uM, Number of replicates 2.0, Standard deviation 9.901328830284072 %",10.8%
Cc1ccc(CN(C(=O)C2CCN(c3ccc(C=O)cc3)CC2)C2CC2)s1,inhibition,[1],27.6%
Cc1cc(CO)c2cccc(NC(=O)CCN)c2n1,inhibition,"PRVABC59, Concentration 49.95 uM, Number of replicates 2.0, Standard deviation 0.34164167967973086 %",58.9%
same,inhibition,"PRVABC59, Concentration 99.9 uM, Number of replicates 2.0, Standard deviation 0.25939261057290325 %",94.2%
Cc1cc(CO)c2cccc(NC(=O)c3nc(N)n[nH]3)c2n1,inhibition,"PRVABC59, Concentration 49.95 uM, Number of replicates 2.0, Standard deviation 1.6810779662500097 %",28.9%
same,inhibition,"PRVABC59, Concentration 99.9 uM, Number of replicates 2.0, Standard deviation 2.6897269039186593 %",60.8%
Cc1cc(CO)c2cccc(NC(=O)[C@@H](N)CCN)c2n1,inhibition,"PRVABC59, Concentration 49.95 uM, Number of replicates 2.0, Standard deviation 10.156724992387474 %",7.81%
same,inhibition,"PRVABC59, Concentration 99.9 uM, Number of replicates 2.0, Standard deviation 27.740304464442595 %",6.58%
CC(=O)N[C@@H](CCCCN)C(=O)Nc1cccc2c(Cl)cc(C)nc12,inhibition,"PRVABC59, Concentration 49.95 uM, Number of replicates 2.0, Standard deviation 3.802363243631691 %",19.9%
same,inhibition,"PRVABC59, Concentration 99.9 uM, Number of replicates 2.0, Standard deviation 2.8723353743500515 %",37.2%
Cc1cc(CO)c2cccc(NC(=O)Cc3cccc(CN)c3)c2n1,inhibition,"PRVABC59, Concentration 49.95 uM, Number of replicates 2.0, Standard deviation 2.002239649301327 %",8.36%
same,inhibition,"PRVABC59, Concentration 99.9 uM, Number of replicates 2.0, Standard deviation 0.9082841415474754 %",22.1%
Cc1cc(CO)c2cccc(Cc3ccccc3NC(=O)c3nc(N)n[nH]3)c2n1,inhibition,"PRVABC59, Concentration 49.95 uM, Number of replicates 2.0, Standard deviation 1.1858913556413317 %",-1.17%
same,inhibition,"PRVABC59, Concentration 99.9 uM, Number of replicates 2.0, Standard deviation 1.6592298829189325 %",2.56%
Cc1cc(CO)c2cccc(Cc3cccc(NC(=O)c4nc(N)n[nH]4)c3)c2n1,inhibition,"PRVABC59, Concentration 49.95 uM, Number of replicates 2.0, Standard deviation 3.2981012364268594 %",-0.767%
same,inhibition,"PRVABC59, Concentration 99.9 uM, Number of replicates 2.0, Standard deviation 3.2421151330326254 %",4.54%
CC(=O)N[C@@H](CCCN)C(=O)Nc1cccc2c(Cl)cc(C)nc12,inhibition,"PRVABC59, Concentration 99.9 uM, Number of replicates 2.0, Standard deviation 3.96053156793845 %",2.63%
Cc1cc(Cl)c2cccc(NC(=O)CCN)c2n1,inhibition,"PRVABC59, Concentration 49.95 uM, Number of replicates 2.0, Standard deviation 0.2024559271573544 %",95.1%
same,inhibition,"PRVABC59, Concentration 99.9 uM, Number of replicates 2.0, Standard deviation 0.15816464699422608 %",91.2%
O=C(Nc1c(Cl)cncc1Cl)c1cc(Cl)ccc1NS(=O)(=O)c1ccc(Oc2ccccc2Cl)cc1,inhibition,[2],22%
O=Cc1ccc(N2CCC(C(=O)NC[C@@H](c3ccc(Cl)cc3)N3CCCC3)CC2)cc1,inhibition,[1],18.7%
O=Cc1ccc(N2CCC(C(=O)Nc3nc4cc(Cl)ccc4s3)CC2)cc1,inhibition,[1],22.7%
CN1CCN(c2ccccc2NC(=O)C2CCN(c3ccc(C=O)cc3)CC2)CC1,inhibition,[1],22.1%
CC(=O)N[C@@H](CCCN)C(=O)Nc1cccc2cccnc12,inhibition,"PRVABC59, Concentration 49.95 uM, Number of replicates 2.0, Standard deviation 1.6196420224622259 %",19.2%
same,inhibition,"PRVABC59, Concentration 99.9 uM, Number of replicates 2.0, Standard deviation 2.0688397621434533 %",38.7%
N[C@@H]1CCCC[C@H]1C(=O)Nc1cccc2cccnc12,inhibition,"PRVABC59, Concentration 99.9 uM, Number of replicates 2.0, Standard deviation 1.8980185851288 %",-8.2%
O=C(Nc1cccc2cccnc12)C1CCNCC1,inhibition,"PRVABC59, Concentration 49.95 uM, Number of replicates 2.0, Standard deviation 0.5440976068370852 %",42.6%
same,inhibition,"PRVABC59, Concentration 99.9 uM, Number of replicates 2.0, Standard deviation 0.5440976068370852 %",92%
O=C(c1cc(Cl)ccc1NS(=O)(=O)c1ccc(Oc2ccccc2Cl)cc1)N1CCC(O)(c2ccc(Cl)cc2)CC1,inhibition,[2],26.1%

# Source: ChEMBL document CHEMBL5606458, “ASAP - ZIKV NS2B-NS3 protease fluorescence single point” (2024)
